Results filed as inconclusive are left out. The source made the active and inactive calls. How the source made its calls, unless noted: active means hit-call score of the fitted dose curve at least 0.9, where 1 is the maximum; inactive means score below 0.9.

In PubChem BioAssay (EPA / NIEHS) one finds outcome and AC50 data, which are given here for 16 molecules.

Test [1] addresses human Retinoid X Receptor beta (RXRb), RXRB (gene 6257) (UniProt P28702). The experiment in a line: ATG_RXRb_TRANS: Attagene TRANS-FACTORIAL HepG2 Assay for human Retinoid X Receptor beta (RXRb) (AID 2283013; active means hit-call score of the fitted dose curve at least 0.9, where 1 is the maximum). The method in brief: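 Read-out: reporter mRNA induction via RT-PCR plus capillary electrophoresis fluorescence, analysed as signal increase relative to DMSO. Cells were human HepG2, transiently transfected with GAL4-UAS reporter constructs and chimeric receptor-Gal4 fusions, dosed for 24 h.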

Read-out in test [2]: E-selectin (Homo sapiens) (UniProt P16581)
The experiment in a line: BSK_3C_Eselectin: BioMAP Diversity Plus: 3C Assay for Eselectin Biomarker Activity (AID 2283015).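 On outcome: cell surface E-selectin protein quantified by ELISA 24 h after dosing.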 To be noted: primary human endothelial cells (HUVEC); actives raise or lower the signal. The method in brief: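 Primary human umbilical vein endothelial cells (3C system), read 24 h after compound addition; E-selectin measured by ELISA. Bidirectional curve fitting against DMSO baseline; cytotoxicity by parallel SRB total-protein staining.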

Read-out in test [3]: Interleukin-1 alpha (IL1a), IL1A (gene 3552)
The test can be described thus: BSK_BE3C_IL1a: BioMAP Diversity Plus: BE3C Assay for Interleukin-1 alpha (IL1a) Biomarker Activity (AID 2283016). The note with it: primary human bronchial epithelial cells; actives raise or lower the signal. The procedure, abridged:
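ELISA read-out of IL-1a from human lung bronchial epithelial primary cells, 24 h post-dose. Gain or loss of signal fitted relative to DMSO negative control.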

Read-out in test [4]: Monocyte Chemoattractant Protein-1 (MCP1), CCL2 (gene 6347)
The test can be described thus: BSK_4H_MCP1: BioMAP Diversity Plus: 4H Assay for Monocyte Chemoattractant Protein-1 (MCP1) Biomarker Activity (AID 2283018). To be noted: primary human endothelial cells (HUVEC); actives raise or lower the signal. The procedure, abridged:
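HUVEC primary cells, 24 h post-dose, MCP-1 by ELISA. Gain or loss of signal fitted bidirectionally vs DMSO baseline. Cytotoxicity: SRB stain (0.1% after 10% TCA fixation), read 560 nm, parallel cultures.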

Read-out in test [5]: Interleukin-8 (IL8), CXCL8 (gene 3576)
The experiment in a line: BSK_3C_IL8: BioMAP Diversity Plus: 3C Assay for Interleukin-8 (IL8) Biomarker Activity (AID 2283020). To be noted: primary human endothelial cells (HUVEC); actives raise or lower the signal. The method in brief: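 HUVEC, 3C stimulation; 24 h compound exposure; IL-8 read by ELISA; gain or loss of signal fitted relative to DMSO control.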

Read-out in test [6]: Monokine induced gamma interferon (MIG), CXCL9 (gene 4283)
The experiment in a line: BSK_3C_MIG: BioMAP Diversity Plus: 3C Assay for Monokine induced gamma interferon (MIG) Biomarker Activity (AID 2283021).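 On AC50: MIG protein level measured by immunoassay in the treated endothelial cultures.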 To be noted: primary human endothelial cells (HUVEC); actives raise or lower the signal. The method in brief:
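HUVEC, 3C system; 24 h chemical exposure; MIG by ELISA; bidirectional fit vs DMSO baseline.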

Test [7] in a line: BSK_3C_SRB: Viability Assessment in the BioMAP Diversity Plus: 3C Assay (AID 2283023).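 Further: fitted both ways against DMSO so a hit may be signal rise or drop.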 To be noted: primary human endothelial cells (HUVEC). The method in brief:
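Human umbilical vein endothelial cells in the 3C system, treated 24 h. Total protein measured by 0.1% sulforhodamine B staining after 10% TCA fixation, read at 560 nm; bidirectional fit versus DMSO.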

Read-out in test [8]: Matrix Metallopeptidase 1 (MMP1), MMP1 (gene 4312)
The experiment in a line: BSK_BE3C_MMP1: BioMAP Diversity Plus: BE3C Assay for Matrix Metallopeptidase 1 (MMP1) Biomarker Activity (AID 2283024). To be noted: primary human bronchial epithelial cells; actives raise or lower the signal. The method in brief:
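ELISA read-out of MMP1 in human lung bronchial epithelial primary cultures, 24 h post-dose; bidirectional curve fit vs DMSO baseline, gain or loss of signal scored.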

The nature of test [9]: BSK_3C_Vis: BioMAP Diversity Plus: 3C Assay for Morphology Visualization (AID 2283025).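 Further: fitted both ways so gain or loss versus DMSO counts.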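 On AC50: light microscopy image of cell morphology used as background control.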 To be noted: primary human endothelial cells (HUVEC). The procedure, abridged:
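HUVEC, 3C system; light microscopy of morphology at 24 h post-dose. Bidirectional fit vs DMSO baseline. Secondary readout, background-control function.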

Read-out in test [10]: Pselectin, SELP (gene 6403)
The test can be described thus: BSK_4H_Pselectin: BioMAP Diversity Plus: 4H Assay for Pselectin Biomarker Activity (AID 2283026). The note with it: primary human endothelial cells (HUVEC); actives raise or lower the signal. The procedure, abridged:
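HUVEC, 24 h chemical exposure; P-selectin read by ELISA. Bidirectional curve fit vs DMSO baseline; gain or loss of signal scored.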

Test [11] is described as follows: BSK_4H_SRB: Viability Assessment in the BioMAP Diversity Plus: 4H Assay (AID 2283027).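 Further: cells exposed to compound for 24 h before staining.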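 On AC50: curves fitted both ways versus DMSO so AC50 may be loss or gain.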 To be noted: primary human endothelial cells (HUVEC). The procedure, abridged:
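Cytotoxicity readout: sulforhodamine B (0.1%) staining of total protein after 10% TCA fixation, measured at 560 nm in human umbilical vein endothelium at 24 h. DMSO set the baseline; fitting was bidirectional.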

A short description of test [12]: BSK_BE3C_SRB: Viability Assessment in the BioMAP Diversity Plus: BE3C Assay (AID 2283028).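 On AC50: fitted both ways so AC50 may mark signal gain or loss versus DMSO.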 The note with it: primary human bronchial epithelial cells. The procedure, abridged:
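Human bronchial epithelial primary cells in confluent culture, 24 h after chemical dosing; total protein by 0.1% SRB staining after 10% TCA fixation, read at 560 nm. Bidirectional fitting versus DMSO baseline.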

Read-out in test [13]: Thrombomodulin, THBD (gene 7056)
The test can be described thus: BSK_3C_Thrombomodulin: BioMAP Diversity Plus: 3C Assay for Thrombomodulin Biomarker Activity (AID 2283029). The note with it: primary human endothelial cells (HUVEC); actives raise or lower the signal. The procedure, abridged:
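HUVEC, 3C conditions; compound 24 h; thrombomodulin by ELISA; bidirectional curve fit vs DMSO baseline; parallel SRB total-protein staining for cytotoxicity.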

Read-out in test [14]: Urokinase-type plasminogen activator receptor (uPAR), PLAUR (gene 5329)
The test can be described thus: BSK_4H_uPAR: BioMAP Diversity Plus: 4H Assay for Urokinase-type plasminogen activator receptor (uPAR) Biomarker Activity (AID 2283030). To be noted: primary human endothelial cells (HUVEC); actives raise or lower the signal. The method in brief:
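Human umbilical vein endothelial cells in the 4H system, 24 h after chemical dosing. Cell-surface uPAR measured by ELISA, fitted in both directions versus DMSO; cytotoxicity checked by SRB total protein in parallel cultures.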

For test [15], the target named is human Thyroid Receptor alpha (THRa1), THRA (gene 7067) (UniProt P10827). The test can be described thus: ATG_THRa1_TRANS: Attagene TRANS-FACTORIAL HepG2 Assay for human Thyroid Receptor alpha (THRa1) (AID 2283014; active means hit-call score of the fitted dose curve at least 0.9, where 1 is the maximum). The procedure, abridged:
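HepG2 cells transiently transfected with chimeric NR-Gal4 and GAL4-UAS reporter units, dosed 24 h. Reporter mRNA quantified by RT-PCR, fluorescent labeling, HpaI digestion and capillary electrophoresis; gain-of-signal fit versus DMSO.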

Read-out in test [16]: Monocyte Chemoattractant Protein-1 (MCP1), CCL2 (gene 6347)
The experiment in a line: BSK_3C_MCP1: BioMAP Diversity Plus: 3C Assay for Monocyte Chemoattractant Protein-1 (MCP1) Biomarker Activity (AID 2283017). To be noted: primary human endothelial cells (HUVEC); actives raise or lower the signal. The procedure, abridged: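 Human umbilical vein endothelial cells (3C system) exposed to chemicals for 24 h; MCP-1 quantified by ELISA against the DMSO baseline with bidirectional fitting, and parallel SRB staining used to assess cytotoxicity.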

Read-out in test [17]: Human Leukocyte Antigen - DR isotype (HLADR), HLA-DRA (gene 3122)
The test can be described thus: BSK_3C_HLADR: BioMAP Diversity Plus: 3C Assay for Human Leukocyte Antigen - DR isotype (HLADR) Biomarker Activity (AID 2283019). The note with it: primary human endothelial cells (HUVEC); actives raise or lower the signal. The method in brief: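 HUVEC monoculture, HLA-DR measured by ELISA 24 h after chemical dosing. Fitted bidirectionally against DMSO baseline; parallel SRB staining assessed cytotoxicity, with 3C proliferation read by SRB at 48 h.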

Test [18] has as its target human Vitamin D Receptor (VDR), VDR (gene 7421) (UniProt P11473). The experiment in a line: ATG_VDR_TRANS: Attagene TRANS-FACTORIAL HepG2 Assay for human Vitamin D Receptor (VDR) (AID 2283022; active means hit-call score of the fitted dose curve at least 0.9, where 1 is the maximum). The method in brief: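 HepG2 cells were transiently transfected with GAL4-UAS reporter units and a chimeric VDR-Gal4 construct, then dosed for 24 hours. Reporter mRNA was quantified by RT-PCR, fluorescent labeling, HpaI digestion and capillary electrophoresis; gain of signal analysed vs DMSO.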

Sequence of E-selectin (Homo sapiens) (P16581 whole entry, looked up): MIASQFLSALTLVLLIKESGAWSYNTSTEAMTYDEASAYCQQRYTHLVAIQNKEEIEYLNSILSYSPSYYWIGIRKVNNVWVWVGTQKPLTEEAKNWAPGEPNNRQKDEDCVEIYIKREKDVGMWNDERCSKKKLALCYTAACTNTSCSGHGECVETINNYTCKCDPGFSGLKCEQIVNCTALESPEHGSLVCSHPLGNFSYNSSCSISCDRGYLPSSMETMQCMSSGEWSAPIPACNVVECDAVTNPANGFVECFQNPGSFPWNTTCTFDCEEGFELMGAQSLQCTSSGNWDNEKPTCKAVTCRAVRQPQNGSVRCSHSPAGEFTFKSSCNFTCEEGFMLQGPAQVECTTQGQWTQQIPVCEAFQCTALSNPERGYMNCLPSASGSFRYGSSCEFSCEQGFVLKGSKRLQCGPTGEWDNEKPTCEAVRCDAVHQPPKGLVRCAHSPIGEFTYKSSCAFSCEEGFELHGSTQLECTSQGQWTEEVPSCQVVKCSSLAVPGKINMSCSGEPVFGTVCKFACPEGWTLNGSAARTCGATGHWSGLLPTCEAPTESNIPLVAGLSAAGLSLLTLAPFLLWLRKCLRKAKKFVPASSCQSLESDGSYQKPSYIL
Sequence of human Retinoid X Receptor beta (RXRb), RXRB (gene 6257) (P28702 whole entry, looked up, the tested form may be a part): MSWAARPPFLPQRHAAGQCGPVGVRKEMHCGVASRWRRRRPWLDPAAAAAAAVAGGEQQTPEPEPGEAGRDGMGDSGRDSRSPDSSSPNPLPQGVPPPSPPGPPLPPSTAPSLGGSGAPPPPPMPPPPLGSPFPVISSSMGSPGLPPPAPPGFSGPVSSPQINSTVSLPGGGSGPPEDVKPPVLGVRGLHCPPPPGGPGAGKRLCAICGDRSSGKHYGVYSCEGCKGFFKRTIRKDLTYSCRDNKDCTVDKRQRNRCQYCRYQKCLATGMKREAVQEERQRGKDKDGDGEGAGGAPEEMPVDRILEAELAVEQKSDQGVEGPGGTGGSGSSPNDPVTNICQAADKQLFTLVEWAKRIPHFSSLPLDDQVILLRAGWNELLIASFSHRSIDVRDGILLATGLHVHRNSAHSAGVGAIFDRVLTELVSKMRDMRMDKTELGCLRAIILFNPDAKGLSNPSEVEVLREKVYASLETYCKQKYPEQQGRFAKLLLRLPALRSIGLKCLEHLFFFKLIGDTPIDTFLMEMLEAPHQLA
Sequence of human Thyroid Receptor alpha (THRa1), THRA (gene 7067) (P10827 whole entry, looked up, the tested form may be a part): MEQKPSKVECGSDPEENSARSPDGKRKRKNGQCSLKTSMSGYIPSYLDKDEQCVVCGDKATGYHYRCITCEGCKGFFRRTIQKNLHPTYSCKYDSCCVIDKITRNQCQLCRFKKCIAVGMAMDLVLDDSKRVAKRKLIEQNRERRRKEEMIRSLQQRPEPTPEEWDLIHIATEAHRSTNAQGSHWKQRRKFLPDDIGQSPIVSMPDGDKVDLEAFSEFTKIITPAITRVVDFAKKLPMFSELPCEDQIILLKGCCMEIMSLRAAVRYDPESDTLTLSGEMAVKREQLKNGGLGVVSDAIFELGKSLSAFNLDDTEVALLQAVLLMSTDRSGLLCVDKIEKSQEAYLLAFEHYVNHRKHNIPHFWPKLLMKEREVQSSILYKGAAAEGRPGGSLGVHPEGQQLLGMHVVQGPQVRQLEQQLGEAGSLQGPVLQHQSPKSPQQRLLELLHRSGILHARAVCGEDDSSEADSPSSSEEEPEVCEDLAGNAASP
Sequence of human Vitamin D Receptor (VDR), VDR (gene 7421) (P11473 whole entry, looked up, the tested form may be a part): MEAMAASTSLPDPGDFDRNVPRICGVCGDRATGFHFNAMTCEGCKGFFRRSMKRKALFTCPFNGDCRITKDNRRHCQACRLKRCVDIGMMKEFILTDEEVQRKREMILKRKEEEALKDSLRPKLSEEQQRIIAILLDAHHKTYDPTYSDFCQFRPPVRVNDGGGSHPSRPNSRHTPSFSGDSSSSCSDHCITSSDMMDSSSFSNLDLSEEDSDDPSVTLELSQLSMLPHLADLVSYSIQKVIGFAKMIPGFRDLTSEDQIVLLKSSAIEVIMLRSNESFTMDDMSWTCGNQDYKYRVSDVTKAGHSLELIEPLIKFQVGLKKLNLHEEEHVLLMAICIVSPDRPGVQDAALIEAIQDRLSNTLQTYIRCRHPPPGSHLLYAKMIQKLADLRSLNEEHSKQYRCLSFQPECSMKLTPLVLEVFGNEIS

`OCCN(CCO)CCO`: the molecule was called inactive in test [1], in test [2], in test [3], in test [4], in test [5] and in test [6]. The outcome in test [7], in [8], in test [9], in test [10], in test [11] and in [12] was inactive. The outcome in test [13] and in test [14] was inactive.
As for `CC(C)N(C(=O)CCl)c1ccccc1`, the result in [15], in test [5], in test [8] and in test [13] was inactive. The AC50 in [2] was 20 µM (active); in test [3] it was 35.1 µM (active); in test [16], 20 µM (active); in [4] it was 20 µM (active); in test [17] it was 7.36 µM (active); in test [6] it was 33.3 µM (active). Besides, the AC50 is 20 µM (active) in [7]; 14.5 µM (active) in test [9]; 16.8 µM (active) in test [10]; 24.5 µM (active) in [11]; 29.9 µM (active) in test [12]; 35.1 µM (active) in test [14].
For `CCCCOP(=O)(CCCC)OCCCC`, the molecule was classed as inactive in test [15] and in test [18].
As to `O=C1C[C@@H]2OCC=C3CN4CC[C@]56c7ccccc7N1[C@H]5[C@H]2[C@H]3C[C@H]46`, the result in test [15] was inactive.
Consider `C=CC(=O)[O][Sn]([CH2]CCC)([CH2]CCC)[CH2]CCC`, for which the AC50 in test [1] was 0.000682 µM (active). For the same molecule, the molecule was classed as inactive in test [15] and in [18].
Regarding `O=C(Nc1ccc(Br)cc1)c1cc(Br)cc(Br)c1O`, the molecule was classed as inactive in test [18].
Consider `CCCSP(=S)(OCC)Oc1ccc(SC)cc1` (centres undefined), for which the molecule was called inactive in [1] and in test [18].
As to `CCOc1ccc(N)cc1`, the call in [15] was inactive.
For `N#Cc1ccccc1Cl`, the call in test [1] and in [18] was inactive.
Consider `CC(C)[C@@H](Nc1ccc(C(F)(F)F)cc1Cl)C(=O)OC(C#N)c1cccc(Oc2ccccc2)c1` (some centres undefined), for which, in test [18], the molecule was classed as inactive.
As for `Cc1cccc(OP(=O)(Oc2cccc(C)c2)Oc2cccc(C)c2)c1`, the result in [2], in test [4], in test [5], in test [6], in test [7] and in test [8] was inactive. Besides, the outcome in test [9], in test [10], in test [11], in test [12] and in test [14] was inactive. Also, the AC50 in [3] was 0.78 µM (active); in test [13], 0.14 µM (active).
With `CCC[CH2][Sn]([Cl])([Cl])[CH2]CCC`, the molecule was classed as inactive in test [15].
Consider `CC(C)(C1CCC(O)CC1)C1CCC(O)CC1` (centres undefined), for which the result in test [1] and in [18] was inactive.
Take `N#CCCC(Br)(C#N)CBr` (centres undefined): the AC50 in test [2] was 10.6 µM (active); in test [3], 20 µM (active); in [16], 7.55 µM (active); in test [4], 5.77 µM (active); in test [17] it was 3.16 µM (active); in test [5], 8.39 µM (active). Besides, the AC50 in test [6] was 12.7 µM (active); in test [7], 5.06 µM (active); in [8], 20 µM (active); in [9] it was 5.04 µM (active); in [10], 6.62 µM (active); in test [11], 6.36 µM (active). For the same molecule, the half-maximal activity concentration (AC50) in [12] is 20 µM (active); in [14], 8.75 µM (active). Moreover, the molecule was classed as inactive in [18] and in test [13].
Take `CCOC(=O)c1ccccc1S(=O)(=O)NC(=O)Nc1nc(Cl)cc(OC)n1`: the molecule was classed as inactive in [18].
Consider `O=C(Cl)OCCOCCOC(=O)Cl`, for which the outcome in [1], in test [15] and in [18] was inactive.
